# Screening results from PubChem.
# Hits are enriched below; roughly 7.5% of the tested compounds scored in any of these assays.
# NPC1 prom act = activators of NPC1 promoter; Huh7 NPC1 promoter luciferase reporter, 24 h; Potency, µM (doses to about 9.22 µM), without a hit: top-dose activation, most hits filed as activators; AID 485313; 320,000 compounds, 2.4% hits; note: % of control where 0% means no effect; nearly all actives have a fitted effect of over 60% in size
#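 Huh7 cells stably carrying NPC1 promoter–luciferase, plated in Opti-MEM with 10% FBS for 2 h, were exposed to compound in DMSO for 24 h at 37 °C; luciferase reagent was added for 10 min and luminescence read.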
# Luc counter = blocks Kinase-Glo luciferase, a counter-screen artifact | AID 1379 | Potency, µM (top dose mostly 38.3 µM), for the others: at the highest dose activity change, negative = inhibition, actives largely listed as inhibitors | 200,000 compounds, 0.28% hits | Kinase-Glo luciferase, ATP luminescence, 8 min; note: % is set by controls: 0 for no effect and ±100 for the full control effect; nearly all actives have a fitted effect of over 60% in size
#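 Recombinant Kinase-Glo luciferase, 10 uM ATP (linear range), luciferin; imidazole pH 7.2 / KCl / MgCl2 / Tween / BSA buffer; 8 min RT; luminescence.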
# Rab9 promoter act = Rab9 promoter activation; Huh7 Rab9 promoter-luciferase reporter, luminescence, 24 h; Potency, µM (doses to about 9.22 µM), without a hit: top-dose activation, negative = inhibition, most hits filed as activators; 320,000 compounds, 2.8% hits; AID 485297; note: % of control where 0% means no effect; nearly all actives have a fitted effect of over 60% in size
#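 Huh7 cells stably carrying a Rab9 promoter-luciferase reporter, 1500 cells per well in OP-MEM I with 10% FBS, treated with compound 24 hours at 37C. Luciferase activity read by luminescence after 10 minutes with Amplite reagent.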
# ELG1 genotoxic = induces genotoxicity in HEK293T cells with luciferase-tagged ELG1. HEK293T ELG1-luciferase reporter, luminescence, 16 h. Potency, µM (top dose mostly 46 µM), inactives show at the highest dose activity change, positive = activation, most hits filed as activators. 330,000 compounds, 1.3% hits. AID 504466; note: % of control where 0% means no effect; nearly all actives have a fitted effect of over 60% in size
#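 Step 1: seed 2,000 HEK293T ELG1-luciferase cells per well. Step 2: add compound or DMSO, incubate 16 hr at 37 °C. Step 3: ONE-Glo, 30 min at room temperature, read luminescence.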
# SMN2 splice enh = SMN2 splice variant enhancement. Potency, µM (highest dose often 46.1 µM), for the others: at the top dose activity change, positive = activation, actives largely listed as activators. AID 1458. 210,000 compounds, 2.8% hits. HEK293 SMN2-luciferase splicing reporter, luminescence, 30-36 h; note: % of control where 0% means no effect; nearly all actives have a fitted effect of over 55% in size
#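 HEK293 cells carry an SMN2 […]–luciferase reporter in which exon 7 inclusion puts luciferase in frame. Cells were plated 10-12 h before compound addition, then incubated 30-36 h at 37C. ONE-Glo luminescence was read; sodium butyrate at 4.5 mM final served as control.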
# FLuc counter = inhibits or activates purified firefly luciferase, miR-21 counter-screen. P08659. purified FLuc, Km substrates, luminescence inhibition. Potency, µM (highest dose often 57.5 µM), without a hit: at the top dose activity change, negative = inhibition, actives largely listed as inhibitors. 360,000 compounds, 6.9% hits;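 note: plate controls were vehicle for no effect and reference inhibitor for full effect; nearly all actives have a fitted effect of over 55% in size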
# Target sequence (P08659 whole entry, looked up): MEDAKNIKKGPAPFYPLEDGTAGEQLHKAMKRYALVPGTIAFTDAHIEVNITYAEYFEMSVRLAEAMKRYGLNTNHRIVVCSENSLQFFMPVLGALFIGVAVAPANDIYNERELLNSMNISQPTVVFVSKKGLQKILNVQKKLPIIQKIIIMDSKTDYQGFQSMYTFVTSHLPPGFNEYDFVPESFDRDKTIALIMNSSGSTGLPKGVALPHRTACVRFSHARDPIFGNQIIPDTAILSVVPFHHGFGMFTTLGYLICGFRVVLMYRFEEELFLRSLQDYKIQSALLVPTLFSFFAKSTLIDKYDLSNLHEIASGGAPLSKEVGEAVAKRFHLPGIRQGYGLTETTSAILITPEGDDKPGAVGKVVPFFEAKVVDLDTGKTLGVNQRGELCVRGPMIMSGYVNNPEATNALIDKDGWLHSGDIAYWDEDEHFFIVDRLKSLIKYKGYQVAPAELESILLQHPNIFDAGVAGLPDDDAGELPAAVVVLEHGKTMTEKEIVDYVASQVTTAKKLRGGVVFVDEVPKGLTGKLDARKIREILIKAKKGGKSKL
#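 Biochemical qHTS of compounds, final roughly 60 µM downward over six points, against 10 nM purified firefly luciferase using Km concentrations of substrates (10 uM D-luciferin, 10 uM ATP) in Tris acetate pH 7.5 buffer; luminescence output.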
# The depositor's hits bear a star; ? = inconclusive; / = no result shown. Calls come from the whole dose curve; as a rule, active = well fitted curve in the direction sought with a large enough effect; inconclusive = small, poorly fitted or top-dose-only effect, or another doubt; inactive = no such curve, though single readings can be large; an effect the other way counts as inactive or inconclusive. Potency is the fitted concentration of half-maximal effect.
SMILES,NPC1 prom act,Luc counter,Rab9 promoter act,ELG1 genotoxic,SMN2 splice enh,FLuc counter
O=C(Nc1ccc(Cl)cn1)c1ccc2ccccc2n1,?,-9%,?,?,20µM*,1.5µM*
O=C(c1cc(-c2ccc(Br)cc2)n[nH]1)N1CCN(S(=O)(=O)c2ccc(Br)s2)CC1,/,/,/,/,/,-7%
COc1ccc2nc(N3CCCC(C(=O)NCCc4ccc(OC)c(OC)c4)C3)sc2c1 (stereo not drawn),2.8µM*,/,2.8µM*,-10%,/,8.5µM*
N=c1oc2ccc(Br)cc2cc1C(=O)NCc1ccccc1,-6%,/,6%,14%,/,-1%
CCc1ccc(-c2nn(CC(=O)NCc3ccccc3)c3c2cnc2ccc(F)cc23)cc1,/,/,/,/,/,4%
COc1ccc(COC(=O)c2sc3nc4n(c(=O)c3c2C)CCC4)cc1,0%,/,-4%,2%,/,?
COc1ccccc1/C=C/C(=O)OCC(=O)Nc1ccc2c(c1)OCCO2,0%,/,-5%,2%,/,/
Cc1cc(C)n2nc(SCCCC(=O)c3ccc(F)cc3)nc2n1,-4%,2%,-1%,-3%,-7%,-4%
Cc1cc(C)cc([N+](=O)[O-])c1,/,/,/,/,-1%,/
COc1ccc(-c2cc(C(=O)Nc3ccc(S(=O)(=O)Nc4onc(C)c4C)cc3)c3ccccc3n2)cc1,2%,/,-3%,2%,/,9.5µM*
O=C(O)c1ccccc1C(=O)Nc1ccc(-c2csc(-c3ccccc3)n2)cc1,5%,7%,20%,?,72%,17µM*
N#Cc1nc(-c2ccc(Cl)cc2)oc1NCC1CCCO1 (stereo not drawn),10%,3%,?,?,?,21µM*
O=C(OCC(=O)N1CCc2ccccc21)c1ccc([N+](=O)[O-])o1,/,/,/,0%,/,/
CC(=O)/C(=N\Nc1ccc(C)cc1)Sc1nncn1C,-2%,-6%,0%,-2%,-6%,0%
O=C(CN1CCc2ccccc2C1)Nc1ccc(Br)cc1,-1%,19%,-8%,10%,11%,?
CCOC(=O)c1ccc(NC(=O)Cc2noc3ccc(C)cc23)cc1,/,/,/,/,/,8.5µM*
CCC(C(=O)NCCc1ccccc1)n1nc(C)c2sc3ccccc3c2c1=O (stereo not drawn),/,/,/,/,/,19µM*
CC(C(=O)NCc1cccc(Br)c1)n1ncn2cccc2c1=O (stereo not drawn),/,/,/,/,/,13µM*
CCOC(=O)C1CCCN(C(=O)CCC(=O)Nc2ccc3nc(N4CCOCC4)cc(C)c3c2)C1 (stereo not drawn),?,/,?,?,/,17µM*
CC(=O)Nc1ccc(/C=N/NC(=O)c2cc(-c3ccco3)nc3ccccc23)cc1,3%,/,3%,3%,/,2.1µM*
CCCc1cc(=O)oc2cc(OCC(=O)Nc3ccccn3)ccc12,3.5µM*,/,?,21µM*,/,15µM*
Cc1cc(C)c(-c2csc(NC(=O)C3=NN(c4ccccc4)C(=O)CC3)n2)c(C)c1,-11%,/,-17%,0%,/,1%
O=C(c1ccco1)N1CCN(c2ccc(N3CCCCC3)nn2)CC1,?,/,3.2µM*,?,/,24µM*
Cc1ccsc1/C=N/Nc1ccc(C(=O)O)cc1,?,/,?,?,/,0.27µM*
Cc1cc(C)n2ncc(/C(N)=N/OC(=O)Nc3ccccc3)c2n1,-1%,/,0%,-8%,/,27µM*
COc1ccccc1N1CCN(S(=O)(=O)c2ccc(NC(C)=O)cc2)CC1,2%,/,-1%,-1%,/,1%
CC(C)(C)NC(=O)CN(C(=O)CCC(=O)Nc1nccs1)c1ccc2c(c1)OCCO2,0%,/,-1%,-1%,/,0%
CCOc1cc(/C=N\NC(=O)Cc2ccccc2)ccc1OCC(=O)Nc1ccc(C)c(C)c1,-6%,-3%,-10%,12%,6%,2%
CCCn1nc(C(=O)Nc2ccc3c(c2)OCCO3)c2ccccc2c1=O,12%,/,?,0%,/,?
COc1ccc(-c2ccc(-c3noc(-c4ccc(OC)c(OC)c4)n3)c(OC)n2)cc1,-2%,-2%,3%,0%,-21%,0%
